KCNH2 3.1 block: KCNH2 3.1 (human) potassium channel inhibition. U2OS KCNH2 3.1, thallium flux FluxOr; active compounds read low. 0.95% of 340,000 active. activity change, % (tested at about 1.8 µM);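 active = maximum activity change below -70%; inconclusive = maximum activity change from -70% to -50%; inactive = maximum activity change above -50%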;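 also: thallium influx rate constant from kinetic fluorescence after stimulation buffer; % is scaled to controls: 0 for no effect and ±100 for the full control effect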
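We transduce U2OS cells with the mutant 3.1 virus, culture them overnight, load FluxOr with Red40 quencher for 45 min, then add stimulation buffer and read kinetically for 2 min to derive a normalized rate constant.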
KB-V1 cytotox: kills drug-selected multidrug resistant KB-V1 cells; KB-V1 MDR cells viability, CellTiter-Glo, 72 h; Potency, µM (titrated, usually from 46.1 µM), most hits filed as cytotoxic; 3.4% of 400,000 active; AID 1347076; also: potency is read from the fitted curve at half-maximal effect; % is scaled to controls: 0 for no effect and ±100 for the full control effect; nearly all actives have a fitted effect of over 60% in size
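Luminescent ATP read-out (CellTiter-Glo, 10 min) measures survival of drug-selected KB-V1 MDR cells after 72 h, 37 degrees C compound exposure. Medium: phenol-red-free DMEM, 10% FBS. Values from fitted concentration-response curves.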
MCF10A rerep: induces DNA re-replication in MCF 10a normal breast cells; MCF 10A DNA re-replication, Hoechst nuclear intensity, 48 h; Potency, µM (top dose mostly 46.1 µM), for inactives: at the highest dose activity, positive = re-replication, actives largely listed as activators; 2.9% of 350,000 active; AID 624296; also: potency is read from the fitted curve at half-maximal effect; % of control where 0% means no effect; nearly all actives have a fitted effect of over 50% in size
KCNH2 WT inh: blocks the wildtype human KCNH2 potassium channel | U2OS, BacMam KCNH2, thallium flux FluxOr; active compounds read low | activity change, % at 1.84 µM | 0.37% of 340,000 active | Q12809;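 active = maximum activity change below -70%; inconclusive = maximum activity change between -70% and -50%; inactive = maximum activity change above -50%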; also: % is scaled to controls: 0 for no effect and ±100 for the full control effect
Target sequence (Q12809 whole entry, looked up): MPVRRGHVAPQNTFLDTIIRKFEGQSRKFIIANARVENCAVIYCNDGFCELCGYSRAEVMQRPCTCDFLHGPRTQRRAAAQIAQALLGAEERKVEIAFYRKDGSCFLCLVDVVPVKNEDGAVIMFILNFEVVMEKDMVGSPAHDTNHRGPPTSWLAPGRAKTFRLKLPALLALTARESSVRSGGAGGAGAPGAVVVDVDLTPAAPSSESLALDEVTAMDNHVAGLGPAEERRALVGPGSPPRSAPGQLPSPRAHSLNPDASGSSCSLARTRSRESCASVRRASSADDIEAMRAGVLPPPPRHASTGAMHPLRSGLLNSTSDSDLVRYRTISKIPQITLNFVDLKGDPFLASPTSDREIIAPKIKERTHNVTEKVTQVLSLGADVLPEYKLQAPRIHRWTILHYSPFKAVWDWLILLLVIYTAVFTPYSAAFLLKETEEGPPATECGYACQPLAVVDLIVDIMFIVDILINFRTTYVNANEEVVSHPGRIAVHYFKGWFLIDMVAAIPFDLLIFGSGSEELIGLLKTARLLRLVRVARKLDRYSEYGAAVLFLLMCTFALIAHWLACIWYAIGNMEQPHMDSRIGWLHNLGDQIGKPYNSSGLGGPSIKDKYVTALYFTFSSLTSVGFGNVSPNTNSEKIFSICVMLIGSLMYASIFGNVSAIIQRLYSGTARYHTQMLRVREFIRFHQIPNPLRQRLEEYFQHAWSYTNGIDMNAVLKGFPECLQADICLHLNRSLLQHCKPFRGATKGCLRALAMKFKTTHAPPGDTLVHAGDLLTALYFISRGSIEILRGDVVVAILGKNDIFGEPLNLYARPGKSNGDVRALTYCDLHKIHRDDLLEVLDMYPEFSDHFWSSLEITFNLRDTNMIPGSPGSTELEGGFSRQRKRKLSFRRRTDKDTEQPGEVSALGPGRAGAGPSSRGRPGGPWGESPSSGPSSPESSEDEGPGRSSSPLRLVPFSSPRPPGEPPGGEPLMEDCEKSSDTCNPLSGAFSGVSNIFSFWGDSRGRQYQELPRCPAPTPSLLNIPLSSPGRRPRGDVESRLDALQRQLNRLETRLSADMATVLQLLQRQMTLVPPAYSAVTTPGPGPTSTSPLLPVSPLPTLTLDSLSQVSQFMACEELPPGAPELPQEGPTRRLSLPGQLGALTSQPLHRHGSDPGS
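U2OS cells transduced with wild-type KCNH2 virus are loaded with FluxOr dye for 45 min, and thallium flux is measured in kinetic reads before and after stimulation buffer. Rate constants are normalized to DMSO controls.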
SW480 rereplic: induces DNA re-replication in SW480 colon adenocarcinoma cells; SW480 DNA re-replication, Hoechst DNA content imaging, 48 h; Potency, µM (highest dose often 46.1 µM), for inactives: at the top dose re-replication activation, actives largely listed as activators; 1.8% of 340,000 active; also: potency is read from the fitted curve at half-maximal effect; % of control where 0% means no effect; nearly all actives have a fitted effect of over 55% in size
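Treated cells incubate 48 hr (37 C, 5% CO2), are stained 40 min with Hoechst, and nuclear fluorescence is enumerated; a rise in nuclei with high DNA signal marks re-replication.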
KB-3-1 tox: KB-3-1 parental cell cytotoxicity | Potency, µM (doses to about 46.1 µM), actives largely listed as cytotoxic | AID 1347075 | 1.4% of 400,000 active | KB-3-1 viability, CellTiter-Glo ATP luminescence, 72 h; also: potency is read from the fitted curve at half-maximal effect; % is scaled to controls: 0 for no effect and ±100 for the full control effect; nearly all actives have a fitted effect of over 60% in size
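Viability of parental KB-3-1 cells, measured by CellTiter-Glo luminescence, followed a 72 h incubation at 37 °C with pinned compounds in phenol-red-free DMEM containing 10% FBS.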
* marks the source's active call; other numbers are inactive results; i = inactive; ? = inconclusive; nt = not tested or not shown; [ ] = another dose, or the depositor's remark. Most compounds without a hit are left out; they make up all but 7.6% or so of the library. Unless noted, calls follow the shape of the dose curve; as a rule, active = well fitted curve in the direction sought with a large enough effect; inconclusive = small, poorly fitted or top-dose-only effect, or another doubt; inactive = no such curve, though single readings can be large; an effect the other way counts as inactive or inconclusive.

SMILES | KCNH2 3.1 block | KB-V1 cytotox | MCF10A rerep | KCNH2 WT inh | SW480 rereplic | KB-3-1 tox
O=C(Nc1ccc(Cl)cc1)c1nc[nH]c1C(=O)Nc1ccccc1F | -0.2 | i | nt | -3.9 | nt | i
c1ccc(CNCCCNCCCCNCCCNCc2ccccc2)cc1 | 9.9 | ? | 6.51µM* | 16.0 | ? | ?
CCCN1CN(c2ccccc2)C(=S)N(c2ccccc2)C1 | 0.9 | i | 0.0% | -4.3 | 3.66µM* | i
CCCCn1c(N)c(N(CCOC)C(=O)c2cnc(C)cn2)c(=O)[nH]c1=O | -17.2 | i | 0.5% | -6.4 | -5.7% | i
CC1C=CCC2C(=O)N(c3cccc(C(=O)NCc4ccccc4)c3)C(=O)C12 (centres undefined) | -6.6 | i | 5.8% | -1.6 | 1.3% | i
Cc1noc(C)c1S(=O)(=O)N1CCN(c2ccc([N+](=O)[O-])cc2)CC1 | -80.1* | i | -0.6% | -47.2 | -7.8% | ?
O=C(NC(Cc1ccccc1)C(=O)O)/C(=C/c1ccccc1)NC(=O)c1ccccc1 (centres undefined) | 1.9 | i | -4.1% | 6.7 | -1.1% | i
Cc1nnc(SCCc2ccccc2)[nH]c1=O | 6.8 | i | 11.6% | -8.0 | -8.8% | i
CSc1ccc(OC2CCN(Cc3ccccc3)CC2)cc1 | -89.2* | 16.4µM* | ? | ? | ? | i
Clc1cccc(Nc2nc(N3CCOCC3)nc(N3CCOCC3)n2)c1 | 5.3 | i | 15.1% | -10.2 | 51.2% | i
OCCSc1ccc2nnc(-c3ccccc3)n2n1 | nt | i | nt | nt | nt | i
CC1(c2ccc(Cl)cc2)NC(=O)CS1 (centres undefined) | 16.9 | i | 1.0% | 2.5 | -12.0% | i
O=c1[nH]nc(SCCS(=O)(=O)c2ccc(F)cc2)n1-c1ccc2c(c1)OCCO2 | -0.8 | i | ? | -18.7 | ? | i
CN1CCCN(C(=O)c2ccc(Cl)c(S(=O)(=O)N(C)c3ccccc3)c2)CC1 | -0.4 | ? | 20.6µM* | 1.5 | 12.9% | i
CCOC(=O)c1c(NC(=O)CC2Nc3ccccc3NC2=O)sc(C)c1C (centres undefined) | 4.8 | i | ? | -5.9 | ? | i
CCOC(=O)N1CCN(C(=O)c2cccc(S(=O)(=O)Nc3ccccc3Cl)c2)CC1 | -9.2 | 18.4µM* | 0.5% | 9.4 | -3.8% | i
CC(=O)N1Cc2ccccc2C(C)CC12CCCCC2 (centres undefined) | -3.1 | 16.4µM* | -0.7% | -2.2 | 2.6% | i
CCOC(=O)c1cc(Br)c(=O)n2ccccc12 | -17.4 | 14.6µM* | -1.6% | -29.9 | -4.6% | i
CCCCn1c(N)c(N(Cc2ccccc2OC)C(=O)c2c(CC)noc2C)c(=O)[nH]c1=O | 21.3 | i | -5.3% | -3.6 | -3.7% | i
O=[N+]([O-])c1ccc(/C=C/C2=NN(c3ccccc3)C(c3ccco3)C2)o1 (centres undefined) | -72.9* | ? | 2.6% | -44.7 | -5.3% | 7.31µM*
Cc1nc2sc(-c3ccccc3)cc2c(=O)[nH]1 | 18.2 | 16.4µM* | 25.9µM* | -5.7 | ? | ?
OC(c1cc(-c2ccc(C(F)(F)F)cc2)nc(C(F)(F)F)c1)C1CCCCN1 (centres undefined) | -3.1 | i | 23.1µM* | 22.3 | ? | i
COc1ccc(-n2c(=O)c3c4c(sc3n3cnnc23)CC(C)CC4)cc1 (centres undefined) | 6.4 | i | 2.5% | 3.6 | 0.4% | i
O=[S+]1([O-])N=C(Oc2cccnc2)c2ccccc21 | nt | i | nt | nt | nt | i
Nc1cccc(-n2nnnc2CN2CCOCC2)c1 | 3.4 | i | -4.3% | 0.9 | -3.3% | i
SMILES | KCNH2 3.1 block | KB-V1 cytotox | MCF10A rerep | KCNH2 WT inh | SW480 rereplic | KB-3-1 tox
Cc1ccc(CNC(=O)CSc2nc3ccsc3c(=O)n2Cc2ccc(C(=O)O)cc2)cc1 | 7.6 | ? | 0.651µM* | -8.7 | -22.7% | i
CNc1oc(-c2ccc(Cl)cc2)nc1P(=O)(c1ccccc1)c1ccccc1 | -6.5 | ? | 16.4µM* | 6.3 | 15.1% | ?
CC(OC(=O)c1ccc(S(=O)(=O)NCc2ccco2)cc1)C(=O)Nc1ncc(Cl)cc1Cl (centres undefined) | -16.3 | i | -8.5% | -2.0 | 0.9% | i
CCOC(=O)c1cnc(-n2nc(C)cc2C)nc1NNc1nc(-c2ccccc2)cc(-c2ccccc2)n1 | 3.6 | ? | ? | -2.2 | ? | 25.9µM*
CCC(Sc1nc2ccccc2s1)C(=O)Nc1nnc(C)s1 (centres undefined) | -2.7 | 16.4µM* | ? | 1.6 | -0.7% | i
O=C(Nc1ccccc1)NC1(C(=O)N2CCN(c3ncccn3)CC2)CCCCC1 | ? | i | -3.3% | -2.0 | -2.4% | i
COc1cc2c(cc1OC)CN(C(=O)c1ccc(OC)c(S(=O)(=O)N3CCCC3)c1)CC2 | 10.8 | ? | 2.9% | -6.2 | ? | i
Cc1cccc(Cc2cnc(N3C(=N)SC(C)C3=O)s2)c1 (centres undefined) | -3.3 | ? | 15.5% | -2.2 | 11.8% | i
O=C(NN=C1C2CC3CC(C2)CC1C3)c1ccncc1 | 2.8 | i | 7.4% | -182.7* | -0.2% | i
CCc1ccc(-c2cc(C)no2)cc1S(=O)(=O)N1CCOc2ccccc21 | -7.7 | 20.6µM* | ? | 1.7 | 26.3% | i
O=C1C2C3C=CC(C3=C(c3ccccc3)c3ccccc3)C2C(=O)N1CCO (centres undefined) | 0.7 | 20.6µM* | 3.3% | 2.8 | -2.8% | i
O=C1CC(O)(c2ccccc2)C(c2ccccc2)=C1c1ccccc1 (centres undefined) | 16.1 | 17.8µM* | 17.4% | -5.1 | -2.4%[9.22 µM] | ?
CCOC(=O)CSC1=NC(=O)CS1 | 7.5 | i | 20.6µM* | -4.1 | ? | i
Cc1ccc(Nc2nc(N3CCOCC3)c3ccccc3n2)cc1 | -2.0 | i | ? | 4.1 | -2.5%[9.22 µM] | ?
CC(C)(C)c1ccc(S(=O)(=O)N2C=CC(C(F)(F)F)=NCC2)cc1 | -7.2 | i | 1.1% | 24.2 | -4.9% | i
CCCSc1nnc2n(-c3cccc(C)c3)c(=O)c3c4c(sc3n12)CCCC4 | nt | 23.1µM* | nt | nt | nt | ?
Fc1cc(Br)ccc1NC(=S)Nc1ccccc1 | -2.9 | 14.6µM* | ? | 1.6 | -5.8% | ?
Cc1cccc(N2CCN(C(=O)c3ccc(CS(=O)Cc4ccc(Cl)cc4)o3)CC2)c1C (centres undefined) | 4.4 | i | ? | -6.2 | -2.4% | i
O=C1C2C(c3ccccc3)C=CC(c3ccccc3)C2C(=O)N1CCO (centres undefined) | 3.2 | i | -2.9% | 18.7 | -1.7% | i
Cc1ccc(SCCSc2nc(N)cc(=O)[nH]2)cc1 | 8.7 | 8.2µM* | 16.8% | -0.6 | -2.9% | i
Cc1cc(N2CCC(C)CC2)nc(NCc2ccccc2)n1 | -22.9 | i | 25.5% | 6.0 | 0.517µM* | 13µM*
O=C(CSc1nnc(CNC(=O)c2c(F)cccc2F)o1)NCc1ccco1 | -10.0 | i | -0.5% | -1.2 | -2.9% | i
CC(C)CC(=O)NC(=S)Nc1ccc(S(=O)(=O)NC(C)(C)C)cc1 | 3.0 | 14.6µM* | 5.1% | 2.6 | 2.5% | i
CCNc1nc(Cl)nc(NCc2ccccc2)n1 | -6.3 | i | -0.7% | 3.0 | 13.0% | i
